# Screening results: PubChem, several laboratories
# Shown are actives, neighbours in structure and some others; about 2.3% of the full set was active somewhere.
# KLK7 zymogen act: activates the human kallikrein-7 zymogen; P49862; activation, % at 7 µM; AID 652039; 0.9% of 370,000 active; purified proKLK7, EDANS-DABCYL substrate fluorescence; 100% is mature enzyme control, 0% vehicle;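 active = activation above the mean of all tested compounds plus 3 SD, computed per campaign excluding outliers beyond control limits, cut at about 13% in these data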
# ADAM17 inh: inhibitors of human ADAM17 | inhibition, % at 6.95 µM | 0.83% of 370,000 active | recombinant ADAM17, EDANS/DABCYL FRET peptide cleavage | P78536 | AID 720648;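 active = inhibition above the mean of compounds lying between control limits plus 3 SD, set per campaign, cut at about 8.5% in these data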;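 note: 0% = DMSO-only wells as the low control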
# Target sequence (P78536 215-824 limits assumed): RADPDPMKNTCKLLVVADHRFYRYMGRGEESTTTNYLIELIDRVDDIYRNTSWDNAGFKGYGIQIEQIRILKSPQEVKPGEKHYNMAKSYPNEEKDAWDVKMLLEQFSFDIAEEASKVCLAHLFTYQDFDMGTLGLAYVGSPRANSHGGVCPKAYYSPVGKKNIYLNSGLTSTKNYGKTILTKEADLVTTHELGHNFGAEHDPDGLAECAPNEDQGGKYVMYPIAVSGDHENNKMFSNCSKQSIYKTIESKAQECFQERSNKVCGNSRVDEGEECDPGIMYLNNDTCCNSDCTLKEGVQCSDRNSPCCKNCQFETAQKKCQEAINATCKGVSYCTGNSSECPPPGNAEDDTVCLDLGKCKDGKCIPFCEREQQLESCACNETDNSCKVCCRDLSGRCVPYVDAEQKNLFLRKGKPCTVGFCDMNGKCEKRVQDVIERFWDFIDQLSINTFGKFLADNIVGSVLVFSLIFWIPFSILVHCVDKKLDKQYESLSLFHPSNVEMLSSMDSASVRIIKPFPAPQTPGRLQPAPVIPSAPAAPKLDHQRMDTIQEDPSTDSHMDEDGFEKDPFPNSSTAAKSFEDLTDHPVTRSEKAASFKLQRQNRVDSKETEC
# V-ATPase pH: yeast V-ATPase proton transport regulation by pHLuorin; S. cerevisiae, pHLuorin cytosolic pH fluorescence; response, % at 10 µM; 0.37% of 350,000 active; AID 504577; in the data active = response mostly above about 7.3%, no sharp cut-off; inactive = mostly below about 5.4%; note: actives read high
# ADAM10 inh: inhibitors of human ADAM10 | 0.62% of 370,000 active | AID 720582 | inhibition, % at 7 µM | recombinant ADAM10, EDANS/DABCYL FRET peptide cleavage, 3 h | O14672;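 active = inhibition above a per-campaign cutoff equal to the mean of compounds falling between control-based bounds plus 3 SD, cut at about 20% in these data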;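 note: 0% = DMSO wells while the 100% control is not disclosed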
# ADAM10 confirm: confirmation of inhibitors of human ADAM10; inhibition, % at 6.95 µM; 1% of 2,100 active; ADAM10 QFRET peptide cleavage, EDANS fluorescence; shares compounds with ADAM10 inh;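 active = inhibition above about 20% chosen separately for each screening run, limit read from the data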;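 note: 0% = DMSO wells and 100% = marimastat wells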
# ADAM17 ctr: counter-screen for ADAM10 exosite inhibitors: inhibitors of human ADAM17; shares compounds with ADAM10 inh; 0.5% of 2,100 active; AID 743214; inhibition, % at 6.95 µM; ADAM17 QFRET peptide cleavage, EDANS fluorescence;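 active = mean triplicate inhibition above the solvent-only control wells' mean plus 3 SD, cut at about 12% in these data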;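 note: 0% = DMSO wells and 100% = marimastat wells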
# * marks the source's active call; other numbers are inactive results; i = inactive; . = no result given.
SMILES,KLK7 zymogen act,ADAM17 inh,V-ATPase pH,ADAM10 inh,ADAM10 confirm,ADAM17 ctr
COc1ccc2c(C)c(CC(=O)N3CCN(C(=O)C4COc5ccccc5O4)CC3)c(=O)oc2c1C (stereo not given),-1,-366,-4,i,.,.
CCOC(=O)[C@@]12CCC3=C1N(CCC3)C(=O)[C@H](CC(=O)NCc1cccs1)C2,0,-9,.,-8,.,.
COc1ccccc1-c1coc2cc(O)cc(O)c2c1=O,0,-3,2,-8,.,.
Cc1ccc(C=Nc2ccccc2C(=O)Nc2ccccc2)cc1,-21,-145,1,-484,.,.
Cc1cc(C)cc(NC(=O)C2CCN(S(=O)(=O)c3ccc4c(c3)NC(=O)C(C)S4)CC2)c1 (stereo not given),1,4,1,18,.,.
Nc1nc(Cl)nc2c1ncn2[C@@H]1O[C@H](CO)[C@@H](O)[C@@H]1F,0,-2,.,1,.,.
Cc1ccc(NC(=O)C2CC3CCC2C3)cc1 (stereo not given),.,-5,.,-10,.,.
CCOC(=O)C1=CCN(S(=O)(=O)c2cccc(Cl)c2)C1c1ccc(Cl)cc1 (stereo not given),1,6,.,-2,.,.
Cc1ccc(Cn2nnc3c(=O)[nH]c(C4CCN(S(=O)(=O)c5ccc(F)cc5)CC4)nc32)cc1,0,6,1,21*,1,1
CCN(c1ccccc1)S(=O)(=O)c1ccc(N2CCN(c3ccc(O)cc3)CC2)nc1,-1,3,0,25*,6,1
O=S(=O)(NCc1cccc(C(F)(F)F)c1)NCc1ccccc1F,0,4,-1,20*,1,0
Cc1ccccc1CS(=O)(=O)Cc1ccc(C(=O)Nc2ccc(F)cc2)o1,4,-4,.,2,.,.
N#Cc1c(N)n(-c2ccc(O)cc2)c2nc3ccccc3nc12,2,-34,-2,-89,.,.
COC(=O)C1CN(Cc2ccc(OC)cc2)CCS(=O)(=O)N1Cc1ccc(Cl)cc1 (stereo not given),0,-2,.,-6,.,.
S=c1[nH]nc(CSc2nc3ccccc3s2)o1,0,6,-2,25*,-3,0
C=C(C)C(=O)Nc1cccc(C2=NOC3(C2)C[C@@H](C(N)=O)N(C(=O)/C=C/CC)C3)c1 (stereo not given in full),0,3,0,-3,.,.
OC(c1ccc(F)c(F)c1)c1nc(-c2ccncc2)cs1 (stereo not given),-1,-1,.,-3,.,.
Nc1ccc(S(=O)(=O)N2CCCc3ccccc32)cc1,0,4,4,24*,0,0
O=C(COC(=O)CCSc1ccccc1Cl)Nc1ccc(F)cc1F,0,7,-3,23*,2,1
CCN(c1ccccc1)S(=O)(=O)c1ccc(Cl)c(NC(=O)CSc2ncn[nH]2)c1,-1,2,-3,23*,3,3
O=C(Nc1nc2ccccc2s1)C1c2ccccc2Oc2ccccc21,0,8,-1,28*,10,3
CCN(CC(=O)NCc1cccs1)C(=O)/C=C/c1ccc(OC)cc1OC,0,-8,-5,-17,.,.
CC[C@]12c3[nH]c4ccc(Cl)cc4c3CCN1C(=O)[C@@H](CC(=O)NCc1cccc(C(F)(F)F)c1)C[C@@H]2C(=O)N1CCN(C(=O)c2ccco2)CC1,1,3,1,23*,0,2
CC(=O)N(C)C[C@@H]1OCc2ccccc2-c2c(n(C)c3ccccc23)C(=O)N([C@@H](C)CO)C[C@@H]1C,0,-3,.,-1,.,.
CCNC(=O)Nc1ccc2c(c1)C(=O)N(C)[C@H]1CC[C@@H](CC(=O)NCCN3CCCC3)O[C@@H]1CO2,0,-8,.,-8,.,.
SMILES,KLK7 zymogen act,ADAM17 inh,V-ATPase pH,ADAM10 inh,ADAM10 confirm,ADAM17 ctr
Cc1ccc(/C=C/C(=O)Nc2ccc(S(=O)(=O)Nc3onc(C)c3C)cc2)cc1,0,1,-3,21*,-1,0
COC(=O)CSc1nnc(-c2ccc(NS(=O)(=O)c3c(C(C)C)cc(C(C)C)cc3C(C)C)cc2)o1,0,8,.,21*,10,3
C[C@@H]1CN([C@@H](C)CO)S(=O)(=O)c2ccc(Br)cc2O[C@H]1CN(C)C(=O)Nc1ccc(C(F)(F)F)cc1,0,8,1,21*,4,1
CCOC(=O)c1c(N)sc(C(O)(C(F)(F)F)C(F)(F)F)c1-c1ccc(F)cc1,0,11*,.,24*,6,2
COC(=O)C1CN(CCc2ccccc2)CCS(=O)(=O)N1Cc1ccccc1F (stereo not given),0,1,.,4,.,.
Clc1ccccc1NCSC1=NCCS1,0,-5,4,-4,.,.
O=C(N[C@@H](Cc1ccccc1)C(=O)OCc1ccccc1)c1nc[nH]c1C(=O)NCc1ccccc1,1,8,-1,21*,7,2
CSc1ccc(S(=O)(=O)NCc2ccccc2)cc1,0,0,7,3,.,.
c1ccc(CC(Nc2cccnc2)c2ccccc2)cc1 (stereo not given),0,-5,.,-11,.,.
Cc1noc(C)c1COc1cccc(C(=O)OCCOc2ccc(F)cc2)c1,1,5,1,26*,4,1
CCO[C@H]1OC(C(=O)NCc2ccccc2)=C[C@@H](c2cn(C(C)=O)c3ccccc23)[C@@H]1CCCO,0,3,-6,26*,4,2
COC(=O)c1ccc(-c2cc3onc(-c4ccccc4)c3c(=O)n2C)cc1,0,1,-2,71*,25*,7
Cc1ccc(C)c(NS(=O)(=O)c2cc(C(=O)NCCC3=CCCCC3)ccc2C)c1,0,7,0,20*,4,2
COc1ccccc1OCCC(=O)Nc1cccc(S(=O)(=O)N2CCCCC2)c1,-1,-3,0,-7,.,.
C=CCN1c2ccccc2[C@]23C[C@@H](C(=O)OC)N(C(=O)NC4CCCC4)C2=NC(C(=O)OC)=C(C(=O)OC)[C@H]13,0,10*,-5,21*,3,1
COc1cccc(S(=O)(=O)Nc2ccc(C(O)(C(F)(F)F)C(F)(F)F)cc2)c1,-1,3,.,20*,-2,0
COCCNC(=S)N1CCN(c2nc(-c3cccc(OC)c3)cs2)CC1,0,5,-2,21*,1,0
C[C@H]1CN([C@@H](C)CO)C(=O)Cc2cc(NC(=O)CCC(F)(F)F)ccc2O[C@H]1CN(C)Cc1ccc(-c2ccccc2)cc1,0,8,-5,29*,7,2
